Data: PubChem BioAssay
Activity calls are given as the source filed them.

Tests used:
[1] = binders of probe aFSTL3 on microarray, primary screen, stem cell growth factor project, biochemical, small-molecule microarray, fluorescence 635/667 (AID 1064); conditions: higher = more signal;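 also: measures binding of the biotinylated anti-FSTL3 antibody to printed compounds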
[2] = binders from COS7 lysate, DM2A8 probe, primary screen, torsin A project, cell lysate, small-molecule microarray, fluorescence 635/667 (AID 1065); conditions: higher = more signal, COS7 lysate expressing mutant human TOR1A
[3] = binders of probe aFGF2 on microarray, primary screen, stem cell growth factor project, biochemical, small-molecule microarray, fluorescence 635/667 (AID 1067); conditions: higher = more signal;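 also: measures binding of biotinylated aFGF2 protein to printed compounds on slides; z-score merges feature fluorescence and signal-to-noise across triplicate slides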
[4] = binders of probe aFGF10 on microarray, primary screen, stem cell growth factor project, biochemical, small-molecule microarray, fluorescence 635/667 (AID 1071); conditions: higher = more signal;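 also: score merges 667 nm spot intensity and signal to noise from triplicate slides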
[5] = biological target: Neurogenic locus notch homolog protein 2 (Homo sapiens) (UniProt Q04721); assay: Notch2 binders on small-molecule microarrays, primary screen, biochemical, small-molecule microarray, 635 nm fluorescence, stem cell growth factors (AID 1073); conditions: Notch2 binding, higher = more signal
Neurogenic locus notch homolog protein 2 (Homo sapiens), sequence (Q04721 whole entry, looked up, canonical isoform): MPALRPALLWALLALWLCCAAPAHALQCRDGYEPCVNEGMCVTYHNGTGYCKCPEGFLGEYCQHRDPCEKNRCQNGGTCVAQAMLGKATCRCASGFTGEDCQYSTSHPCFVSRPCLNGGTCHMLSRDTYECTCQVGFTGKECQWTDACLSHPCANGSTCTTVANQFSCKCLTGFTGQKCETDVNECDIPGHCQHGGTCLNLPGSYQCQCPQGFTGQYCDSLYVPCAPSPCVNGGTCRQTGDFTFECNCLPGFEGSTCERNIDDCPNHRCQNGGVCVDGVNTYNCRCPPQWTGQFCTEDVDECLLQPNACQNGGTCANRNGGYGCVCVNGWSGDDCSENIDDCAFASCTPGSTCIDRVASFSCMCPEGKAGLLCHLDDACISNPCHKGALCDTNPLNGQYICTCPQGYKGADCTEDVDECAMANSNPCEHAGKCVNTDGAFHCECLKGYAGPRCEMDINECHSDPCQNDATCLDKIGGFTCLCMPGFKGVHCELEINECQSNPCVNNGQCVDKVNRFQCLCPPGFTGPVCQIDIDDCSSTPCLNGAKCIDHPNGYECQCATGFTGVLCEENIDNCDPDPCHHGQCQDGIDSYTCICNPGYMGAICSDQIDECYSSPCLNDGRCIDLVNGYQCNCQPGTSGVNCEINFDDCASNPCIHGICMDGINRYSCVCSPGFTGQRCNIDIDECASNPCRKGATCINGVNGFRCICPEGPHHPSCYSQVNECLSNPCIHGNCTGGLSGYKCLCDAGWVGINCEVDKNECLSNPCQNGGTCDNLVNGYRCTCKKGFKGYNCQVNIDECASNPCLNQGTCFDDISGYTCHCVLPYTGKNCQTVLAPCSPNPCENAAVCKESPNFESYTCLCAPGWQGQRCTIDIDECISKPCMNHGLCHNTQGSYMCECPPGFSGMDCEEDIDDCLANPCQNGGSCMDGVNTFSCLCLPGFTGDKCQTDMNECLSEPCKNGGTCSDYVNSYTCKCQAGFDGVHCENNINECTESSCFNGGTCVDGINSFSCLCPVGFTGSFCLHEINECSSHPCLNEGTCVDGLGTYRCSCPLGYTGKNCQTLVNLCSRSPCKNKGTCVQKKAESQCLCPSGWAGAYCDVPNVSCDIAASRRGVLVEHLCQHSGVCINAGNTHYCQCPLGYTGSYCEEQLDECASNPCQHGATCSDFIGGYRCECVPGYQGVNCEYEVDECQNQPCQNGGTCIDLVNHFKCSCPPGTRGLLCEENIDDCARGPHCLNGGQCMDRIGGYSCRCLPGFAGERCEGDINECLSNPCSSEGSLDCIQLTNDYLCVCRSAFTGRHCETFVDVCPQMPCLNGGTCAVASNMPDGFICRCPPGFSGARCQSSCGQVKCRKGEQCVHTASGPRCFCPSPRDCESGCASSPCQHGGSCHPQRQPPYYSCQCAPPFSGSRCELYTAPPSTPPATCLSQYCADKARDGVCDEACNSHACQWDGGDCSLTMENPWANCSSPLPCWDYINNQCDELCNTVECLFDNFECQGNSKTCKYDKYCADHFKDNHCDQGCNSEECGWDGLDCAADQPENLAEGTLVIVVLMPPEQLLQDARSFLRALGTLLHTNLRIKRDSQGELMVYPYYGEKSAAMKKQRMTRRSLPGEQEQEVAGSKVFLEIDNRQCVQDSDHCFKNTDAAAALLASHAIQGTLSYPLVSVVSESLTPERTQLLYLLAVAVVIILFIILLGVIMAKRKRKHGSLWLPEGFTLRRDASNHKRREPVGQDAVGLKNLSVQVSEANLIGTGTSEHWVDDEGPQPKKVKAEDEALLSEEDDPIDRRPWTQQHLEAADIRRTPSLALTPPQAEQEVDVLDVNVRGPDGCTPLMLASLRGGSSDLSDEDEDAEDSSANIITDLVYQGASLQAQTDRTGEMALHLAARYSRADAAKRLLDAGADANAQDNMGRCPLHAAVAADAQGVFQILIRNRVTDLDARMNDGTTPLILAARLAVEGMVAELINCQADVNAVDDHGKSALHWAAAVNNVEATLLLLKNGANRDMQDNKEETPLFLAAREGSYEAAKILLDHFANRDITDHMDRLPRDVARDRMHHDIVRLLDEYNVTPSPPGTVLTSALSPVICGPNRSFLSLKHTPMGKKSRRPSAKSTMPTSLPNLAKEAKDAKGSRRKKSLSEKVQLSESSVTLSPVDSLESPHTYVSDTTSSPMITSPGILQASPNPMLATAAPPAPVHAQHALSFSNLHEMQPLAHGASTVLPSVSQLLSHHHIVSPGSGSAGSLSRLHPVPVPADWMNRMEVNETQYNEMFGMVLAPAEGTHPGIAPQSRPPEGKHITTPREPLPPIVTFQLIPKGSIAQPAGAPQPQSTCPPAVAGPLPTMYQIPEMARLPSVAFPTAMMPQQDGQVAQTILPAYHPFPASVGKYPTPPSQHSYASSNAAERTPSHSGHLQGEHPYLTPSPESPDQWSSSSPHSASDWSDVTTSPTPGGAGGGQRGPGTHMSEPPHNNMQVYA

[6] = biological target: Pro-neuregulin-1, membrane-bound isoform (Homo sapiens) (UniProt Q02297); assay: NRG1 binders on small-molecule microarrays, primary screen, psychiatric disease protein project, biochemical, small-molecule microarray, fluorescence 635/667 (AID 1075); conditions: NRG1 binding, 635 nm fluorescence, higher = more signal;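 also: score combines 667 nm spot fluorescence with signal to noise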
Pro-neuregulin-1, membrane-bound isoform (Homo sapiens), sequence (Q02297 whole entry, looked up, the tested form may be a part, canonical isoform): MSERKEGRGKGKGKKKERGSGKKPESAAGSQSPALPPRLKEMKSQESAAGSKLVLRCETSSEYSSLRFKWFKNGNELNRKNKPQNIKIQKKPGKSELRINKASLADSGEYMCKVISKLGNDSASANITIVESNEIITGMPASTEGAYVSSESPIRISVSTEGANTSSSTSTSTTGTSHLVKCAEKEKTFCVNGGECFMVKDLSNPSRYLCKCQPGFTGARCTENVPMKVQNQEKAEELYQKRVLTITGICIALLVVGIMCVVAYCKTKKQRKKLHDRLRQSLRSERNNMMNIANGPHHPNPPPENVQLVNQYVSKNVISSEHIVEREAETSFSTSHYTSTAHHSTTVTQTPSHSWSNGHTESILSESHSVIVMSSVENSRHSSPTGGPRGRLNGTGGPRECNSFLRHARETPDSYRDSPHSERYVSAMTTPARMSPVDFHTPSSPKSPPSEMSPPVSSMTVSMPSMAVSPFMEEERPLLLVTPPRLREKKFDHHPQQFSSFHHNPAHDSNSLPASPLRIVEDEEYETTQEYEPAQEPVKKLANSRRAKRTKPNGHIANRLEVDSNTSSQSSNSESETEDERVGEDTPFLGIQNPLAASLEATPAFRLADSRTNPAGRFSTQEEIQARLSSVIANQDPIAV

[7] = tested on: Neuregulin-1 EGF-like domain; assay: binders of neuregulin-1 EGF-like domain, primary screen, biochemical, small-molecule microarray, 635 nm fluorescence (AID 1081); conditions: small-molecule microarray binding, higher = more signal;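 also: binding of the protein to compounds printed on small-molecule microarray slides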
[8] = FRG1 promoter luciferase signal modulators, primary screen, FRG1 inhibition for FSHD, cell-based, C2C12 myotubes, firefly/Renilla luciferase, luminescence (AID 1084); conditions: higher = more signal, called active from +8 up or from −8 down
[9] = binders of probe aFST on microarray, primary screen, stem cell growth factor project, biochemical, small-molecule microarray, fluorescence 635/667 (AID 1086); conditions: higher = more signal;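 also: score merges 667 nm fluorescence with signal-to-noise of each printed compound spot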
[10] = binders of probe aHhip on microarray, primary screen, stem cell growth factor project, biochemical, small-molecule microarray, fluorescence 635/667 (AID 1087); conditions: higher = more signal;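 also: score merges spot fluorescence at 667nm with spot signal to noise ratio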
[11] = tested on: PRMT1 (protein arginine N-methyltransferase 1); assay: PRMT1 binders on small-molecule microarrays, primary screen, biochemical, small-molecule microarray, 635 nm fluorescence (AID 1088); conditions: small-molecule microarray binding, higher = more signal;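 also: binding of Prmt1 protein to compounds spotted on small-molecule microarray slides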
[12] = yeast growth modulation, basal conditions, primary screen, YJM789 clinical isolate, OD600, 24 h (AID 1089);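 also: growth of clinical yeast isolate S. cerevisiae YJM 789 seeded 1000 cells per well; test concentration not given here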; conditions: S. cerevisiae YJM789 growth, higher = more signal, called active from +8 up or from −8 down
[13] = fission yeast growth modulation, primary screen, strain 972, OD600, 24 h, no modulator (AID 1090);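 also: basal condition with compound alone and no growth modifier present; test concentration not given here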; conditions: S. pombe 972 growth, higher = more signal, called active from +8 up or from −8 down
[14] = S. cerevisiae growth modulation with rapamycin, primary screen, strain BY4716, OD600, 96 h (AID 1091); conditions: higher = more signal, called active from +8 up or from −8 down; also: test concentration not given here
[15] = biological target: Torsin-1A-interacting protein 2 (Homo sapiens) (UniProt Q8NFQ8); assay: LULL1 binders on small-molecule microarray, primary screen, cell lysate, human LULL1 lysate, 635/667 nm fluorescence (AID 1092); conditions: hLULL1 lysate binding, 635 nm fluorescence, higher = more signal;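 also: probe is lysate of COS7 cells overexpressing human LULL1; score merges per-feature 667 nm fluorescence with signal-to-noise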
Torsin-1A-interacting protein 2 (Homo sapiens), sequence (Q8NFQ8 whole entry, looked up): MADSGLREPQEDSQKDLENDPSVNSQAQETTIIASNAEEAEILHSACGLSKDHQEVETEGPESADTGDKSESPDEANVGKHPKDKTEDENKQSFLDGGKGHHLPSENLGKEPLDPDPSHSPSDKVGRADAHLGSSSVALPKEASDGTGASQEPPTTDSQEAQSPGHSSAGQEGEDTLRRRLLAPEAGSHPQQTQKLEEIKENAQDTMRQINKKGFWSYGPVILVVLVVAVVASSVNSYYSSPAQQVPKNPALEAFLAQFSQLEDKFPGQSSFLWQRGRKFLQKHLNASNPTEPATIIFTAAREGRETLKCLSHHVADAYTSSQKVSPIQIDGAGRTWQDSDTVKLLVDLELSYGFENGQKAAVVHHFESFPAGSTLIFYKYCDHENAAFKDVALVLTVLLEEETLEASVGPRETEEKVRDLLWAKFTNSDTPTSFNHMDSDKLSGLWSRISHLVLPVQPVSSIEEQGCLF

[16] = E. coli growth modulation, two-sided OD650, primary screen, E. coli filamentation project, strain DRC41, 24 h (AID 1093); conditions: OD650, 24 h, higher = more signal, called active from +8 up or from −8 down;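 also: MC1000 strain lacking acrAB efflux and sulA so SOS filamentation is blocked; test concentration not given here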
[17] = small-molecule microarray binders of probe aLefty2, primary screen, biochemical, biotinylated probe, 635/667 nm fluorescence (AID 1094); conditions: higher = more signal;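 also: score merges spot fluorescence near 667 nm with spot signal-to-noise ratio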
[18] = tested on: Noggin (protein binding on small-molecule microarray); assay: Noggin binders on small-molecule microarray, primary screen, biochemical, 635/667 nm fluorescence (AID 1095); conditions: 635 nm fluorescence, higher = more signal;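 also: score merges 667 nm feature fluorescence with signal to noise over triplicate slides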
[19] = biological target: Neurogenic locus notch homolog protein 3 (Homo sapiens) (UniProt Q9UM47); assay: NOTCH3 binders on small-molecule microarray, primary screen, biochemical, 635/667 nm fluorescence (AID 1096); conditions: NOTCH3 binding, 635 nm fluorescence, higher = more signal
[20] = small-molecule microarray binders of probe aEGFR, primary screen, biochemical, biotinylated probe, 635/667 nm fluorescence (AID 1097); conditions: higher = more signal;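 also: probe is a biotinylated anti-EGFR antibody binding compounds printed on slides; score combines fluorescence near 667 nm and signal to noise of each spot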

## O=C1OCC=C[C@H]2OC34C=CCN(Cn5nnc6ccccc65)C(=O)[C@H]3N(CCCO)C(=O)[C@@H]4[C@@H]12 (stereo not given in full)
[1]
  composite z-score: 0.466
[2]
  composite z-score: -0.772
[3]
  composite z-score: -0.0015
[4]
  composite z-score: 0.0131
[5]
  composite z-score: -1.04
[6]
  composite z-score: 1.09
[7]
  composite z-score: 1.54
[8]
  z-score: 0.67 (inactive)
[9]
  composite z-score: -0.772
[10]
  composite z-score: -0.0618
[11]
  composite z-score: -0.169
[12]
  z-score: 0.465 (inactive)
[13]
  z-score: -0.883 (inactive)
[14]
  z-score: -0.437 (inactive)
[15]
  composite z-score: 0.433
[16]
  z-score: 1.93 (inactive)
[17]
  composite z-score: -0.217
[18]
  composite z-score: -0.2
[19]
  composite z-score: -0.579
[20]
  composite z-score: -0.356

## C[C@@H]1ON(c2ccc(C(=O)OC(C)(C)C)cc2)[C@H](c2ccc(O)cc2)[C@H]1C(=O)N1C(=O)OC[C@H]1Cc1ccccc1
[1]
  composite z-score: -0.521
[2]
  composite z-score: 0.707
[3]
  composite z-score: -0.109
[4]
  composite z-score: 0.8
[5]
  composite z-score: 1.37
[6]
  composite z-score: 0.803
[7]
  composite z-score: 1.05
[8]
  z-score: 0.0087 (inactive)
[9]
  composite z-score: 0.236
[10]
  composite z-score: -0.0645
[11]
  composite z-score: 1.56
[12]
  z-score: 0.465 (inactive)
[13]
  z-score: -0.29 (inactive)
[14]
  z-score: 1.84 (inactive)
[15]
  composite z-score: 1.24
[16]
  z-score: -0.63 (inactive)
[17]
  composite z-score: -0.146
[18]
  composite z-score: 0.525
[19]
  composite z-score: 1.12
[20]
  composite z-score: -0.0333

## Cc1ccc(S[C@]2(C(=O)O)CC(=O)N(Cc3cc(C(F)(F)F)cc(C(F)(F)F)c3)[C@@H]2c2ccc(CO)cc2)cc1
[1]
  composite z-score: 0.591
[2]
  composite z-score: -0.378
[3]
  composite z-score: -0.175
[4]
  composite z-score: -1.71
[5]
  composite z-score: -2.43
[6]
  composite z-score: 0.203
[7]
  composite z-score: 0.406
[8]
  z-score: 0.0661 (inactive)
[9]
  composite z-score: -0.395
[10]
  composite z-score: -0.464
[11]
  composite z-score: -0.224
[12]
  z-score: 0.952 (inactive)
[13]
  z-score: -0.539 (inactive)
[14]
  z-score: -0.0248 (inactive)
[15]
  composite z-score: 1.53
[16]
  z-score: -1.17 (inactive)
[17]
  composite z-score: -0.142
[18]
  composite z-score: -1.6
[19]
  composite z-score: -2.63
[20]
  composite z-score: -0.373

## COc1cc2c(cc1O)C(C)N(Cc1ccc([N+](=O)[O-])o1)CC2 (stereo not given)
[1]
  composite z-score: 0.182
[2]
  composite z-score: 0.731
[3]
  composite z-score: -0.0138
[4]
  composite z-score: 1.15
[5]
  composite z-score: 1.3
[6]
  composite z-score: 1.53
[7]
  composite z-score: 1.08
[8]
  z-score: 0.11 (inactive)
[9]
  composite z-score: 0.401
[10]
  composite z-score: 0.28
[11]
  composite z-score: 1.56
[12]
  z-score: -0.337 (inactive)
[13]
  z-score: -3.24 (inactive)
[14]
  z-score: -1.57 (inactive)
[15]
  composite z-score: 1.74
[16]
  z-score: -0.741 (inactive)
[17]
  composite z-score: 0.136
[18]
  composite z-score: 0.142
[19]
  composite z-score: 1.07
[20]
  composite z-score: 0.174

## CCCC[C@@H]1C[C@H]1[C@@H](NC(=O)Cc1ccccc1)c1ccc(-c2ccccc2)cc1
[1]
  composite z-score: -0.153
[2]
  composite z-score: 0.0056
[3]
  composite z-score: -0.0064
[4]
  composite z-score: -0.165
[5]
  composite z-score: 0.61
[6]
  composite z-score: 0.212
[7]
  composite z-score: 0.386
[8]
  z-score: 0.0529 (inactive)
[9]
  composite z-score: 0.482
[10]
  composite z-score: -0.0237
[11]
  composite z-score: 0.0706
[12]
  z-score: 0.341 (inactive)
[13]
  z-score: 0.373 (inactive)
[14]
  z-score: -0.116 (inactive)
[15]
  composite z-score: 2.94
[16]
  z-score: -0.255 (inactive)
[17]
  composite z-score: -0.0204
[18]
  composite z-score: -0.219
[19]
  composite z-score: 0.0419
[20]
  composite z-score: -0.125

## O=C1C=C(c2ccccc2)C(=O)c2ccc([C@H]3Oc4ccccc4S(=O)(=O)N4CCC[C@@H]34)cc21
[1]
  composite z-score: -0.292
[2]
  composite z-score: -0.303
[3]
  composite z-score: -0.116
[4]
  composite z-score: -0.0019
[5]
  composite z-score: -0.405
[6]
  composite z-score: -0.775
[7]
  composite z-score: -0.87
[8]
  z-score: 2.5 (inactive)
[9]
  composite z-score: -0.024
[10]
  composite z-score: 0.0659
[11]
  composite z-score: -0.208
[12]
  z-score: -0.818 (inactive)
[13]
  z-score: -14.9 (active)
[14]
  z-score: 0.696 (inactive)
[15]
  composite z-score: -1.27
[16]
  z-score: 1.66 (inactive)
[17]
  composite z-score: -0.18
[18]
  composite z-score: -0.144
[19]
  composite z-score: -0.272
[20]
  composite z-score: -0.119

## COc1ccc(CCNC(=O)[C@@]2(Sc3ccc(C)cc3)CC(=O)N(C3Cc4ccccc4C3)[C@@H]2c2ccc(CO)cc2)cc1
[1]
  composite z-score: 0.183
[2]
  composite z-score: 0.737
[3]
  composite z-score: 0.153
[4]
  composite z-score: -0.0334
[5]
  composite z-score: 1.43
[6]
  composite z-score: 0.591
[7]
  composite z-score: 1.29
[8]
  z-score: -3.33 (inactive)
[9]
  composite z-score: 0.384
[10]
  composite z-score: 0.866
[11]
  composite z-score: 1.54
[12]
  z-score: 0.593 (inactive)
[13]
  z-score: -0.468 (inactive)
[14]
  z-score: 0.707 (inactive)
[15]
  composite z-score: 1.88
[16]
  z-score: -1.79 (inactive)
[17]
  composite z-score: 0.0511
[18]
  composite z-score: 2.07
[19]
  composite z-score: 1.02
[20]
  composite z-score: 0.0707

## CCC[C@@H]1C[C@@]1(CCC)[C@@H](NC(=O)OCc1ccccc1)c1ccc(-c2ccccc2)cc1
[1]
  composite z-score: 0.49
[2]
  composite z-score: -0.602
[3]
  composite z-score: 0.0572
[4]
  composite z-score: -0.68
[5]
  composite z-score: -0.527
[6]
  composite z-score: -0.271
[7]
  composite z-score: -0.76
[8]
  z-score: -1.93 (inactive)
[9]
  composite z-score: -0.294
[10]
  composite z-score: 3.09
[11]
  composite z-score: -0.936
[12]
  z-score: -0.979 (inactive)
[13]
  z-score: -15.5 (active)
[14]
  z-score: -0.0091 (inactive)
[15]
  composite z-score: 0.543
[16]
  z-score: 0.0945 (inactive)
[17]
  composite z-score: 0.239
[18]
  composite z-score: -0.0553
[19]
  composite z-score: -0.621
[20]
  composite z-score: -0.186

## O[C@@H](Cc1ccccc1)[C@@H](/C=C/C1CC1)N(CC#Cc1ccccc1)Cc1cccc(Cl)c1
[1]
  composite z-score: 1.39
[2]
  composite z-score: -0.393
[3]
  composite z-score: -0.129
[4]
  composite z-score: -1.06
[5]
  composite z-score: -1.32
[6]
  composite z-score: -0.34
[7]
  composite z-score: -0.162
[8]
  z-score: -0.976 (inactive)
[9]
  composite z-score: -0.959
[10]
  composite z-score: -0.227
[11]
  composite z-score: -0.235
[12]
  z-score: 0.949 (inactive)
[13]
  z-score: 0.322 (inactive)
[14]
  z-score: -0.0243 (inactive)
[15]
  composite z-score: -0.0561
[16]
  z-score: 1.37 (inactive)
[17]
  composite z-score: 0.146
[18]
  composite z-score: -1.4
[19]
  composite z-score: -1.08
[20]
  composite z-score: -0.398

## O=C1N(Cc2ccccc2)Cc2ccccc2[C@@H]2OC(c3ccc(OCCCO)cc3)=N[C@]12CCS(=O)(=O)c1ccccc1
[1]
  composite z-score: 0.184
[2]
  composite z-score: -0.0546
[3]
  composite z-score: 0.0247
[4]
  composite z-score: 0.379
[5]
  composite z-score: 1.28
[6]
  composite z-score: 1.48
[7]
  composite z-score: 1.32
[8]
  z-score: -3.35 (inactive)
[9]
  composite z-score: 0.297
[10]
  composite z-score: -0.171
[11]
  composite z-score: 1.57
[12]
  z-score: 1.01 (inactive)
[13]
  z-score: 1.41 (inactive)
[14]
  z-score: 14.9 (active)
[15]
  composite z-score: 2.96
[16]
  z-score: 0.0267 (inactive)
[17]
  composite z-score: 0.228
[18]
  composite z-score: 0.49
[19]
  composite z-score: 0.763
[20]
  composite z-score: 0.209
